Screening data: PubChem, several laboratories
Shn3 3UTR inh: reduction of Shn3 3'UTR firefly luciferase signal, primary screen, Schnurri-3 inhibitor project, cell-based, Clone20 osteoblasts, set 2 | Clone20 osteoblast Shn3 3'UTR firefly luciferase, 24 h | inhibition, % at 12.5 µM | 360,000 tested, 0.52% active;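 active means mean inhibition of at least 75% with every replicate also reaching 75%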;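 further: 0% = median of neutral control wells and 100% = pilot-screen positive control compound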
CF NFkB inh: inhibitors of PAF-induced NF-kB signaling, primary screen, cell-based, GFP fluorescence, uHTS; KKLEB NF-kB-GFP reporter, GFP fluorescence overnight; inhibition, % at 5 µM; 360,000 tested, 0.86% active; AID 588850, 2011;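 active means at least 50% inhibition at 5 µM, scaled per plate between neutral and stimulator controls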;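 further: PAF is a Pseudomonas aeruginosa culture filtrate used as stimulus; plate controls were PAF-stimulated DMSO wells for no effect and unstimulated DMSO wells for full effect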
HIF-2a inh: HIF-2a reporter inhibitors, primary screen, luminescence, 786-0 RCC cells. 786-0 RCC cells HIF-2a reporter, luciferase luminescence, overnight. inhibition, % at 18.8 µM. 360,000 tested, 0.72% active. AID 624352, 2012;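 active means inhibition of the luminescence signal of 40% or more relative to plate controls, in a single-dose primary screen at 18.75 µM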
KKLEB tox: cytotoxicity in KKLEB CF airway cells, primary screen, cytotoxicity control for CF NF-kB inhibitor project, cell-based, uHTS, fluorescence assay plates | KKLEB CF airway cells viability, ATPlite luminescence, overnight; hits give low values; cells stimulated with P. aeruginosa culture filtrate | activity change (cytotoxicity), % at 5 µM | 360,000 tested, 0.36% active | AID 602141, 2011;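 active means corrected activity change at or below -50% at 5 µM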
TRPM1 prom inh: inhibitors of MITF-dependent TRPM1 promoter reporter, primary screen, cell-based, SK-MEL-5, single point, luciferase. 330,000 tested, 0.83% active. SK-MEL-5 TRPM1 promoter luciferase, 24 h. inhibition, % at 12.5 µM. AID 488899, 2010;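 active means mean inhibition across replicates of 60% or more, whatever share of single replicates reaches that level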
Peg3 promoter: Peg3 promoter-driven luciferase inhibitors, primary screen, cell-based, HeLa, luciferase luminescence | inhibition, % at 20 µM | HeLa PEG-Prom luciferase reporter, overnight | 360,000 tested, 1.7% active | AID 588405, 2011;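 active means inhibition of at least 50% at 20 µM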
Mdm2 MdmX conf: retested Mdm2-MdmX interaction blockers, confirmation, cell-based, luminescence, single concentration, set 2; AID 504601, 2011; inhibition, % at 8 µM; 740 tested, 99% active; shares compounds with HIF-2a inh; SaOS-2 split-luciferase Mdm2/MdmX complementation;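 active means mean inhibition of the luminescence signal across two replicates at or above 26 percent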
Target sequence (O15151 whole entry, looked up): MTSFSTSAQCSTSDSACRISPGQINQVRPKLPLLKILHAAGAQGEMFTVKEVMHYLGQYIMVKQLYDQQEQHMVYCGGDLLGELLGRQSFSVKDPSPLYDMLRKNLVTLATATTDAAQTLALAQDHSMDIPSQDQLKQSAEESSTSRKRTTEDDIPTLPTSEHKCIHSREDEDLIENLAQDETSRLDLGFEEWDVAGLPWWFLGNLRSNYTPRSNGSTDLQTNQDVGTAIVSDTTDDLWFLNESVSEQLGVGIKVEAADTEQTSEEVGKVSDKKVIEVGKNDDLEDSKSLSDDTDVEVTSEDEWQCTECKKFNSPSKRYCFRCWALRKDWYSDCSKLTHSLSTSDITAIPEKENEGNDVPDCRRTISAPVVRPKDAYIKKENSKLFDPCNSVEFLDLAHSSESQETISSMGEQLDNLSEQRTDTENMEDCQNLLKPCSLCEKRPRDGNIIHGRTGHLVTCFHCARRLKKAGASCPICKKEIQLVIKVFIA
Target sequence (Q00987 whole entry, looked up): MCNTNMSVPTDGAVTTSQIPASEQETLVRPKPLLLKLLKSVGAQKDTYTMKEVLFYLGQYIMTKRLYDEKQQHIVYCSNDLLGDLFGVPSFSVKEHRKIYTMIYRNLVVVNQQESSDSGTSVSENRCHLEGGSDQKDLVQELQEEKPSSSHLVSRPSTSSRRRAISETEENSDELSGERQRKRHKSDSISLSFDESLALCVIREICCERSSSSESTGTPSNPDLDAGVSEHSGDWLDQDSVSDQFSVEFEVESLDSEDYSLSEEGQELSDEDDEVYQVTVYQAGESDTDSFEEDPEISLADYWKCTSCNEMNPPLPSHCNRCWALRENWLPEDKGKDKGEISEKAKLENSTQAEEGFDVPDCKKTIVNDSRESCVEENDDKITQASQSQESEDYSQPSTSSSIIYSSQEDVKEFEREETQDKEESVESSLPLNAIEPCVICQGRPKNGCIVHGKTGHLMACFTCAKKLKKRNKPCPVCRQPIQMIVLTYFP
HIF-2a inh conf: HIF-2a reporter inhibitor retest, confirmation, luminescence, 786-0 RCC cells. shares compounds with HIF-2a inh. HIF-2a luciferase reporter luminescence, overnight. inhibition, % at 18.8 µM. 1,800 tested, 56% active. AID 651580, 2012;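 active means mean inhibition across four replicates of at least 40 percent at the single tested concentration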
HIF-1a cs: HIF-1a luciferase reporter signal reduction – MiaPaCa-2 cells, single concentration, counter-screen for HIF-2a inhibitor project, confirmation; shares compounds with HIF-2a inh; MiaPaCa-2 HIF-1a luciferase reporter, desferoxamine, overnight; inhibition, % at 18.8 µM; 1,800 tested, 72% active;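 active means mean inhibition of the reporter signal across four replicates at the single tested dose of 50% or more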
An asterisk follows results filed as active. In the library only some 2.7% were active in any assay of this set; here they are far more common.

Screening COc1ccc(CC(N)c2csc(NC(=O)c3ccccc3)n2)cc1 (stereo unspecified) returned Shn3 3UTR inh 22, CF NFkB inh 11, HIF-2a inh 4, KKLEB tox -6 and Peg3 promoter 11.
`COC(=O)COc1ccc(S(=O)(=O)N2CCN(c3ccc(F)cc3)CC2)cc1` gave Shn3 3UTR inh -12, CF NFkB inh 8, HIF-2a inh 46*, KKLEB tox 0, TRPM1 prom inh -7, Peg3 promoter -1, HIF-2a inh conf 22 and HIF-1a cs 5.
Screening COC(=O)C[C@@H]1CC[C@H](NC(=O)Nc2cccc(F)c2)[C@@H](CO)O1 returned HIF-2a inh 1.
For CC(NC(=O)CN(c1cccc(C(F)(F)F)c1)S(=O)(=O)c1ccc(Cl)c([N+](=O)[O-])c1)c1ccccc1 (stereo unspecified) the results were Shn3 3UTR inh 5, CF NFkB inh -10, HIF-2a inh 78*, KKLEB tox 13, TRPM1 prom inh 79*, Peg3 promoter 104*, HIF-2a inh conf 10 and HIF-1a cs 103*.
CSCCC(C(=O)Nc1c(C)cccc1C)n1c(-c2ccc(C(F)(F)F)cc2)nc2ccccc21 (stereo unspecified) was read as HIF-2a inh -2.
For CC1=C(C)/C(=N\OS(=O)(=O)c2ccccc2)C=CC1=O the results were Shn3 3UTR inh 79, CF NFkB inh -12, HIF-2a inh 86*, KKLEB tox 4, TRPM1 prom inh 44, Peg3 promoter 106* and Mdm2 MdmX conf 103*.
Nc1ccc(-c2nc3c(Cl)cc(N)cc3[nH]2)cc1 was read as Shn3 3UTR inh 68, CF NFkB inh -5, HIF-2a inh 88*, KKLEB tox -4, TRPM1 prom inh 76*, Peg3 promoter 12, HIF-2a inh conf 96* and HIF-1a cs 85*.
`NC(=O)NC(=O)COC(=O)CCCSc1nc2ccccc2s1` gave Shn3 3UTR inh 17, CF NFkB inh 2, HIF-2a inh 71*, KKLEB tox 3, TRPM1 prom inh 17, Peg3 promoter 18, HIF-2a inh conf 83* and HIF-1a cs 62*.
`Cc1cccc(NC(=S)N/N=C/c2ccc([N+](=O)[O-])s2)c1` gave Shn3 3UTR inh 73, CF NFkB inh -14, HIF-2a inh -56, KKLEB tox 16, TRPM1 prom inh 51 and Peg3 promoter 4.
Screening Cc1ccc(NCCCn2cnc(C(=O)Nc3ccc(C)c(C)c3)n2)cc1C returned Shn3 3UTR inh 6, CF NFkB inh -1, HIF-2a inh -24, KKLEB tox 14, TRPM1 prom inh 5 and Peg3 promoter -5.
CCOC(=O)C(C)(C)N(Cc1cccc(C)c1)S(=O)(=O)c1ccc(Cl)c([N+](=O)[O-])c1 was read as Shn3 3UTR inh 11, CF NFkB inh -7, HIF-2a inh 64*, KKLEB tox 6, TRPM1 prom inh 25, Peg3 promoter 88*, HIF-2a inh conf 27 and HIF-1a cs 100*.
Screening COC(=O)C(C(=O)OC)c1ccccc1CNS(=O)(=O)c1ccc(C)cc1 returned HIF-2a inh 2.
CCCNC(=O)c1nnsc1S(=O)(=O)c1ccc(Cl)cc1 was read as Shn3 3UTR inh 92*, CF NFkB inh 89*, HIF-2a inh 79*, KKLEB tox -48, TRPM1 prom inh 86*, Peg3 promoter 101*, Mdm2 MdmX conf 103*, HIF-2a inh conf 69* and HIF-1a cs 57*.
`Nc1nnnn1/N=C/C(Br)=C/c1ccccc1` gave Shn3 3UTR inh 97*, CF NFkB inh 91*, HIF-2a inh 83*, KKLEB tox -94*, TRPM1 prom inh 85*, Peg3 promoter 114*, Mdm2 MdmX conf 103*, HIF-2a inh conf 30 and HIF-1a cs 104*.
CC[C@]12c3[nH]c4ccc(OC)cc4c3CCN1C(=O)C(CC(=O)NC/C=C(\C)CCC=C(C)C)C[C@@H]2C(=O)N1CCN(C(=O)C2CC2)CC1 (stereo partly specified) was read as Shn3 3UTR inh 20, CF NFkB inh 14, HIF-2a inh 4, KKLEB tox 3, TRPM1 prom inh -2 and Peg3 promoter 9.
COc1cccc(F)c1C(C[N+](=O)[O-])c1c(N)n(C)c(=O)n(C)c1=O (stereo unspecified) was read as Shn3 3UTR inh -110, CF NFkB inh 33, HIF-2a inh 88*, KKLEB tox -14, TRPM1 prom inh 67*, Peg3 promoter 104*, HIF-2a inh conf 79* and HIF-1a cs 106*.
Screening CCN(CC)CC(=O)c1ccc(-c2ccccc2)cc1 returned Shn3 3UTR inh 13, CF NFkB inh -7, HIF-2a inh 46*, KKLEB tox 12, TRPM1 prom inh -3, Peg3 promoter -7, HIF-2a inh conf 7 and HIF-1a cs 28.
`COc1ccc(C2c3ccc4ccccc4c3Oc3ncn(CCCN(C)C)c(=N)c32)cc1` (stereo unspecified) gave Shn3 3UTR inh 60, CF NFkB inh 13, HIF-2a inh 93*, KKLEB tox -18, TRPM1 prom inh 101*, Peg3 promoter 112*, Mdm2 MdmX conf 102*, HIF-2a inh conf -2 and HIF-1a cs 105*.
CCc1nc2ccc(C(=O)N3CCN(S(=O)(=O)CC)CC3)cn2c1N(CC)CCOC was read as Shn3 3UTR inh 0, CF NFkB inh -10, HIF-2a inh 13, KKLEB tox 12 and Peg3 promoter -6.
For c1ccc2sc(SCSc3nc4ccccc4s3)nc2c1 the results were CF NFkB inh 2, HIF-2a inh -284, KKLEB tox 3, TRPM1 prom inh -21 and Peg3 promoter -145.
